# Results taken from PubChem BioAssay (NCI).
# About 83,000 compounds went through this panel and 20% of them were active in at least one assay; those are over-represented in the sample as a whole.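 48-hour exposure, single concentration, 96-well plates; percent growth endpoint where 0 means no net growth. Active: below 10.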 Active and inactive are the calls of the source.
# System: SF-268 CNS
# Test: NCI-60 one-dose screen, 48 h (100 = growth as untreated, 0 = no growth, -100 = all killed)
# Conditions: 10 µM unless noted
row,SMILES,growth
1,Oc1ccc(-c2cnc(-c3ccccc3)[nH]2)c(O)c1,100% (inactive)
2,CCCCn1c(-c2ccc(F)cc2)nc2cc(OC)c(OC)cc2c1=O,101% (inactive)
3,O=C(Nc1ccccc1)C(CCCCN1C(=O)c2ccccc2C1=O)N1C(=O)c2ccccc2C1=O (stereo unspecified),99.8% (inactive)
4,Cc1[nH]n(C(=O)c2ccncc2)c(=O)c1N=Nc1ccc(O)c(C(=O)O)c1,106% (inactive)
5,COc1cc2c(cc1OC)C(=O)OC2,100% (inactive)
6,Cc1cc2nc3c(=O)[nH]c(=O)nc-3n(CC=O)c2cc1C,99.5% (inactive)
7,COC(=O)C1(C)COP(=O)(NC23CC4CC(CC(C4)C2)C3)OC1 (stereo unspecified),104% (inactive)
8,Cc1nc([C@H]2CC[C@H]3[C@@H]4CCC5=CC(=O)CC[C@]5(C)[C@H]4CC[C@]23C)cs1,91.7% (inactive)
9,O=C1OCC2=C1C(c1cccc(Br)c1)c1cc3c(cc1N2CCO)OCCO3 (stereo unspecified),19% (inactive)
10,C=CCn1c(SCC(=O)Nc2ccc(C(=O)/C=C/c3ccc(Cl)cc3)cc2)nnc1-c1ccc(Cl)cc1,82.7% (inactive)
11,CCc1ccc2c(c1)N(CCO)C1=C(C(=O)OC1)C2c1cccc(Cl)c1 (stereo unspecified),44.9% (inactive)
12,COc1ccc2c(c1)N(CCO)C1=C(C(=O)OC1)C2c1cccc(Br)c1 (stereo unspecified),25% (inactive)
13,COC(=O)c1cc2oc(/C=N/NC(=O)c3cc4oc(-c5cccc(C(F)(F)F)c5)cc4[nH]3)cc2n1Cc1ccccc1,84.8% (inactive)
14,CCCCCCCCCCC(C(O)c1ccccc1)N1CCCCC1 (stereo unspecified),68.4% (inactive)
15,CC(=O)[C@@]1(O)[C@H](C)C[C@H]2[C@@H]3C=C(C)C4=Cc5c(cnn5-c5ccccc5)C[C@]4(C)[C@H]3[C@@H](O)C[C@@]21C,27.9% (inactive)
16,CCOc1c(C#N)c2c(N)ncnc2n1C1OC(CO)C(O)C1O (stereo unspecified),25.2% (inactive)
17,COc1ccc(C2C3=C(COC3=O)N(CCO)c3cc(OC)c(OC)cc32)cc1 (stereo unspecified),101% (inactive)

row,SMILES,growth
1,CCCCN(CCCC)CCC(=O)c1ccc(OC)c2ccccc12,95% (inactive)
2,Cc1ccccc1CNc1ncnc2[nH]ncc12,95.4% (inactive)
3,O=C1OC(c2ccc(-c3ccccc3)cc2)=C/C1=C/c1c(Cl)cccc1Cl,96.7% (inactive)
4,Fc1ccc(-c2nnc(N3CCOCC3)c3ccccc23)cc1,103% (inactive)
5,CC1=NN(c2cccc(S(N)(=O)=O)c2)C(=O)C1,91.6% (inactive)
6,CCc1ccc2c(c1)N(CCO)C1=C(C(=O)OC1)C2c1cccc(Br)c1 (stereo unspecified),47.2% (inactive)
7,Fc1ccc2nc(-c3ccc(-c4noc(-c5ccc(Cl)cc5)n4)cc3)[nH]c2c1,105% (inactive)
8,Cc1cccc(C(=O)O)n1,107% (inactive)
9,COc1ccc(Nc2ncccc2C(=O)NCc2cn(Cc3cc(OC)cc(OC)c3)nn2)cc1,87.2% (inactive)
10,CN(C)c1ccc(C(c2ccccc2)c2ccc(N(C)C)cc2)cc1,89.9% (inactive)
11,COc1ccc(/C=C2\CCCC3=C2N=C2SC(C)=NN2C3c2ccc(OC)c(OC)c2)cc1OC (stereo unspecified),39% (inactive)
12,O=C1OCC2=C1C(c1ccc(Cl)c(Cl)c1)c1cc3c(cc1N2CCO)CCC3 (stereo unspecified),44.3% (inactive)
13,COc1cc(C2C=C(C)N=C3SC=NN32)cc(OC)c1OC (stereo unspecified),111% (inactive)
14,Cc1cc(O)ccc1C1=NN(c2ccc(S(N)(=O)=O)cc2)C(=O)CC1,68.5% (inactive)
15,NC(=Nc1ccccc1)SCCCSC(N)=Nc1ccccc1,95.6% (inactive)
16,CC(=O)Nc1ccc(Cl)cc1Cl,97.4% (inactive)
17,NS(=O)(=O)c1ccc(N2N=C(c3ccc(Br)cc3)CC2c2cn(-c3ccccc3)nc2-c2ccc(Cl)cc2)cc1 (stereo unspecified),84.7% (inactive)

# System: SF-295 CNS
# Test: as above
# Conditions: 10 µM unless noted
row,SMILES,growth
1,CC1(C)C(N(O)C(=O)Nc2ccc(Cl)cc2)N(c2ccc(Cl)cc2)C(=O)N1CC(=O)N/N=C/C=C/c1ccc([N+](=O)[O-])o1 (stereo unspecified),54.9% (inactive)
2,NC(N)=N/N=C\c1cccc(OCc2ccccc2)c1,85.1% (inactive)
3,O=C(Nc1ccccc1)C(CCCCN1C(=O)c2ccccc2C1=O)N1C(=O)c2ccccc2C1=O (stereo unspecified),101% (inactive)
4,COc1cc2c(cc1OC)C(=O)OC2,102% (inactive)
5,Cc1cc2nc3c(=O)[nH]c(=O)nc-3n(CC=O)c2cc1C,92.2% (inactive)
6,COC(=O)C1(C)COP(=O)(NC23CC4CC(CC(C4)C2)C3)OC1 (stereo unspecified),104% (inactive)
7,Cc1nc([C@H]2CC[C@H]3[C@@H]4CCC5=CC(=O)CC[C@]5(C)[C@H]4CC[C@]23C)cs1,46.1% (inactive)
8,O=C1OCC2=C1C(c1cccc(Br)c1)c1cc3c(cc1N2CCO)OCCO3 (stereo unspecified),-4.99% (active)
9,CCc1ccc2c(c1)N(CCO)C1=C(C(=O)OC1)C2c1cccc(Cl)c1 (stereo unspecified),-15.6% (active)
10,COc1ccc2c(c1)N(CCO)C1=C(C(=O)OC1)C2c1cccc(Br)c1 (stereo unspecified),-19.4% (active)
11,CC(=O)[C@@]1(O)[C@H](C)C[C@H]2[C@@H]3C=C(C)C4=Cc5c(cnn5-c5ccccc5)C[C@]4(C)[C@H]3[C@@H](O)C[C@@]21C,-49.1% (active)
12,CCOc1c(C#N)c2c(N)ncnc2n1C1OC(CO)C(O)C1O (stereo unspecified),71.3% (inactive)
13,CCNS(=O)(=O)c1ccc(C)cc1,104% (inactive)
14,COc1ccc(C2C3=C(COC3=O)N(CCO)c3cc(OC)c(OC)cc32)cc1 (stereo unspecified),110% (inactive)
15,CCCCN(CCCC)CCC(=O)c1ccc(OC)c2ccccc12,100% (inactive)
16,Cc1ccccc1CNc1ncnc2[nH]ncc12,84.3% (inactive)
17,NC(N)=N/N=C\c1ccc(OCc2ccccc2)cc1,99% (inactive)
18,CC1=NN(c2cccc(S(N)(=O)=O)c2)C(=O)C1,87.8% (inactive)
19,CCc1ccc2c(c1)N(CCO)C1=C(C(=O)OC1)C2c1cccc(Br)c1 (stereo unspecified),-19.3% (active)
20,Cc1cccc(C(=O)O)n1,98% (inactive)
21,COc1ccc(/C=C2\CCCC3=C2N=C2SC(C)=NN2C3c2ccc(OC)c(OC)c2)cc1OC (stereo unspecified),25.3% (inactive)
22,Cn1c(=O)c2[nH]c(Cc3ccc4c(c3)OCO4)nc2n(C)c1=O,104% (inactive)
23,O=C1OCC2=C1C(c1ccc(Cl)c(Cl)c1)c1cc3c(cc1N2CCO)CCC3 (stereo unspecified),-9.42% (active)
24,COc1cc(C2C=C(C)N=C3SC=NN32)cc(OC)c1OC (stereo unspecified),107% (inactive)
25,Cc1cc(O)ccc1C1=NN(c2ccc(S(N)(=O)=O)cc2)C(=O)CC1,30.4% (inactive)
26,CC(=O)Nc1ccc(Cl)cc1Cl,83.8% (inactive)
27,NS(=O)(=O)c1ccc(N2N=C(c3ccc(Br)cc3)CC2c2cn(-c3ccccc3)nc2-c2ccc(Cl)cc2)cc1 (stereo unspecified),92.7% (inactive)
